# High-throughput results (PubChem)
# Sampled rows, rich in hits. Any-hit rate of the full collection: about 9.4%.
# SARS PLP yeast: inhibitors of SARS-CoV papain-like protease in yeast; S. cerevisiae expressing SARS-CoV PLpro, growth rescue; Potency, µM (titrated, usually from 32.9 µM), for the others: at the highest dose activity, positive = growth rescue, hits mostly activators; 330,000 tested, 0.19% active; calls by dose curve; also: 0% is about no effect; nearly all actives have a fitted effect of over 55% in size
# AMA1 RON2 block: disrupts binding of P. falciparum AMA1 to RON2; 360,000 tested, 0.2% active; AlphaScreen AMA1-biotinylated RON2 peptide binding; AID 720542; Potency, µM (titrated, usually from 58.2 µM), without a hit: at the highest dose activity change, negative = inhibition, actives largely listed as inhibitors;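 also: 0% = vehicle wells and -100% = peptide control; nearly all actives have a fitted effect of over 45% in size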
#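 AMA1 (3D7) with his tag at 25 nM final met compounds first, then biotinylated RON2 peptide at 25 nM; detection used donor plus acceptor beads, 10 µg/mL apiece, read by AlphaScreen after 30 min at room temperature.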
# Pf growth 96h: P. falciparum growth inhibition at 96 hour, primary screen for plastid delayed-death inhibitors | 320,000 tested, 6.9% active | AID 504834 | P. falciparum luciferase reporter growth, 96 h | Potency, µM (series often up to 28.7 µM), for inactives: top-dose activity change, negative = inhibition, hits mostly inhibitors; also: % is scaled to controls: 0 for no effect and ±100 for the full control effect
#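 96 h incubation, 37 C, 5% CO2, of luciferase-reporter P. falciparum-infected RBCs (2% hematocrit, 0.05% parasitemia final) with test compounds; endpoint luminescence.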
# Pf growth 48h: P. falciparum growth inhibition at 48 hours (one generation) | Potency, µM (titrated, usually from 28.7 µM), inactives show top-dose activity change, negative = inhibition, usual class: inhibitors | AID 504832 | P. falciparum luciferase growth in erythrocytes, 48 h | 310,000 tested, 5.9% active; also: % is scaled to controls: 0 for no effect and ±100 for the full control effect
#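 Luciferase-expressing parasites in RBCs, 2% Hct / 0.1% parasitemia final; RPMI 1640 + 0.5% Albumax; 37 C, 5% CO2, one generation; luminescence read-out, lower signal = inhibition.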
# The depositor's hits bear a star; ? = inconclusive; / = no result shown; [ ] = dose if it differs, or a comment. Unless noted, calls follow the shape of the dose curve; as a rule, active = well fitted curve in the direction sought with a large enough effect; inconclusive = small, poorly fitted or top-dose-only effect, or another doubt; inactive = no such curve, though single readings can be large; an effect the other way counts as inactive or inconclusive. Potency is read from the fitted curve at half-maximal effect.
SMILES,SARS PLP yeast,AMA1 RON2 block,Pf growth 96h,Pf growth 48h
CCOC(=O)CS(=O)(=O)c1ccccc1,6%,-11%,2%,2.9µM*
CC(C)c1cccc(C2=CC(=O)C[C@H](c3ccc4c(c3)OCO4)C2)c1,-3%,-26%,8.3µM*,13µM*
CCOC(=O)c1nnc2cc(-c3ccc(Br)cc3)nn2c1C,0%,3%,?,227%
Cc1nn(-c2ccccc2)c(C)c1NC(=O)COC(=O)C1CC(=O)N(CCc2ccccc2)C1 (configuration not stated),1%,19%,23%,?
COc1ccc(C(C)C)cc1S(=O)(=O)N1CC(C)OC(C)C1 (configuration not stated),-1%,-7%,70%,0%
CCOc1nc(SCCOc2ccc(C)cc2)nc(N(C)C)n1,-41%,35%,?,9.3µM*
COc1ccccc1/C=C/C=N/NC(=O)c1ccco1,-2%,82%,?,12µM*
O=C(NCc1ccccn1)c1ccccc1OCc1ccc(Cl)cc1Cl,9%,29%,15µM*,?
O=[N+]([O-])c1cccc(-n2nncc2-c2ccccc2)c1,-7%,-1%,-17%,19%
CC(=O)N1CCCc2cc(S(=O)(=O)N3CCCC(C(=O)N4CCN(c5cc(C)ccc5C)CC4)C3)ccc21 (configuration not stated),-30%,15%,0%,?
O=C(OC(c1ccccc1)c1nccc2ccccc12)c1cc([N+](=O)[O-])cc([N+](=O)[O-])c1 (configuration not stated),-69%,-26%,10µM*,-14%
COc1cc(/C=C2/N=C(C3CCCCC3)OC2=O)cc(OC)c1OC,-1%,6%,/,-5%
Cc1ccc2c(c1)C(c1ccccc1)=NCC(=O)N2,6%,-4%,26%,5%
COc1ccccc1NC(=O)Cn1cnc2sc(C)c(S(=O)(=O)N3CCCCC3)c2c1=O,?,0%,0.52µM*,-22%
Cn1cnc2c(N/N=C/c3cccs3)ncnc21,-1%,62%,102%,124%
C#CCOCCOCCOCCNc1nc(N2CCOCC2)nc(N2CCN(C(=O)CCCCCCCCCCNC(=O)[C@H](CO)n3cc(CCCSC)nn3)CC2)n1,3%,-6%,0.52µM*,0.52µM*
CN1C2C=C3C(C#N)=C(N)C(C#N)(C#N)[C@@H](c4cccc(F)c4)[C@@H]3C1CC2 (some centres not stated),2%,7%,0.66µM*,?
COCCN1C(=O)CN(S(C)(=O)=O)CC1(C)C(=O)NC(C)C (configuration not stated),/,2%,/,/
COc1ccc(/C=C(/NC(=O)c2ccc(C)cc2)C(=O)NCc2ccncc2)cc1,3%,13%,0%,0%
CCOC(=O)c1cn2nc(Oc3ccc(C)cc3)ccc2n1,0%,7%,-3%,?
Cn1c2ccccc2c(=O)c2c(=O)n(C3CCCCCC3)c(C3CCCCC3)nc21,0%,6%[11.6 µM],10µM*,8.3µM*
CCCn1c(NC(=O)c2cccc(S(=O)(=O)N3CCCC3)c2)nc2ccccc21,5%,33%,9.3µM*,?
CCc1ccc(C(=O)N2CCC(c3nc4ccccc4s3)CC2)cc1,-2%,-3%,3.3µM*,13%
CCCOC(=O)Oc1ccc2c(=O)c(Oc3cc(C)cc(C)c3)coc2c1,-24%,25%,?,27%
COc1ccc(C)cc1N(C(=O)c1snc(C(N)=O)c1N)C(C(=O)NC1CCCCC1)c1ccc(C)o1 (configuration not stated),-6%,-3%,?,9.3µM*
SMILES,SARS PLP yeast,AMA1 RON2 block,Pf growth 96h,Pf growth 48h
NC1=NC(c2ccccc2)CC(=O)N1 (configuration not stated),/,-3%,/,/
COc1ccc(CNC(=O)[C@@H]2CC=C[C@@H]3CCN(C4CCCCC4)C(=O)[C@@H]32)cc1,/,-4%,/,/
COc1ccc(OC)c(-c2cnc(OC(C)(C)C)nc2OC(C)(C)C)c1,4%,-12%,10µM*,12µM*
C=C(C)COc1ccc(-c2nc(N)nc(C(F)(F)F)c2-c2ccc(OC)cc2)c(O)c1,0%,16%,2.1µM*,2.9µM*
CC1CN(C(=O)COC(=O)CSc2ccc(C(N)=O)cc2[N+](=O)[O-])CC(C)O1 (configuration not stated),-5%,-1%,37%,12%
CCOCC(=O)Nc1cc(S(=O)(=O)N2CCOCC2)ccc1N1CCCCC1,-4%,6%,?,0%
COc1ccc(CNCc2ccc([N+](=O)[O-])cc2)cc1OC,1%,-23%,18%,7%
O=C1CSC(c2cccc(O)c2)N1Cc1ccccc1 (configuration not stated),2%,0%,0%,-1%
Cc1cc(C)c(NC(=S)N(CCc2ccncc2)C(C)C)c(C)c1,-1%,9%,-7%,10µM*
O=C(CCOc1ccccc1)Nc1ccc([N+](=O)[O-])cc1,-9%,?,0%,-15%
Cn1nccc1C(=O)N/N=C/c1c(O)ccc2ccccc12,-7%,93%,10µM*,2.6µM*
CCCCCCSc1cccc(-c2nc3cc(C)ccn3c2NC2CCCCC2)c1,1%,21%,?,9.3µM*
COc1ccc(-c2c(-c3ccc(O)cc3O)n[nH]c2C(F)(F)F)cc1,1%,54%,-3%,?
Cc1cccn2c(=O)c3cc(C(=O)NCCC4=CCCCC4)n(C)c3nc12,12%,0%,?,?
CCCC(=O)Nc1ccc(NC(=O)c2ccco2)cn1,-2%,0%,8.3µM*,82%
CCOC(=O)Cc1csc(NC(=O)C(C)c2ccc([N+](=O)[O-])cc2)n1 (configuration not stated),1%,-14%,23%,9.3µM*
O=C(NC1CCN(C(=O)N2c3ccccc3Sc3ccccc32)CC1)c1ccco1,-7%,10%,?,1.7µM*
CN(C)c1ccc(C2/C(=C(/O)c3ccc(Br)cc3)C(=O)C(=O)N2C)cc1 (configuration not stated),-1%,?,5.9µM*,/
CC(=O)c1ccc(OCC(O)CN2C(C)CCCC2C)cc1 (configuration not stated),-5%,-7%,8.3µM*,/
CN1C(=O)C(O)(CC(=O)c2cccc(-n3cccc3)c2)c2ccccc21 (configuration not stated),-19%,?,-2%,9.3µM*
CCOC(=O)C1=C(O)/C(=C/c2ccccn2)SC1=Nc1ccc(Cl)cc1,-15%,15%,15%,9.3µM*
CCNc1nc2c(c(=O)n(Cc3ccccc3)c(=O)n2C)n1Cc1ccccc1,3%,-4%,24%,10µM*
O=C(CSc1nnnn1-c1ccccc1)Nc1ncc(Cc2cccc(Cl)c2Cl)s1,3%,-2%[2.32 µM],-3%,17%
C/C(CCc1ccco1)=N/NC(=O)CCC(=O)Nc1cccc(Cl)c1,-4%,12%,24%,-8%
COc1ccc(-c2sc3ccc(N4CCOCC4)cc3c2-c2ccc(OC)c(F)c2)cc1,-1%,-3%,6.6µM*,15µM*
Cc1ccc(-c2csc(NC(=S)NC(=O)c3cc4ccccc4o3)n2)cc1,-2%,11%,19%,32%
COc1ccc(NC(=O)CC2Oc3ccc(C)cc3NC2=O)cc1 (configuration not stated),-2%,-1%,?,/
